Measured values taken from PubChem BioAssay (NCATS).
Inconclusive results are not listed. Values without a mark were called inactive. The source made the active and inactive calls. The call rests on the fitted dose curve; in most records, active means well fitted cell-killing curve with a large enough effect; inconclusive means small, poorly fitted or top-dose-only effect; inactive means flat fitted curve, though single readings scatter.

Assay: Cell Viability - NIH 3T3 (AID 541); further: nearly all actives have a fitted effect of over 25% in size;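 on activity change, negative = cytotoxicity: plate controls were DMSO alone for no effect and tamoxifen positive control for full effect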
Settings: NIH 3T3 cell viability, qHTS; series mostly up to 92.2 µM; activity change, negative = cytotoxicity: at the top concentration
Source text: NIH Chemical Genomics Center [NCGC]
NIH Molecular Libraries Screening Centers Network [MLSCN]
National Institutes of Environmental Health Sciences [NIEHS]
National Toxicology Program [NTP]
We have developed a 1536-well cell-based assay for quantitative high throughput screening (qHTS) against a number of cell lines to determine in vitro cytotoxicity of small molecules. This particular assay uses the NIH 3T3 fibroblast cell line which is established from NIH Swiss mouse embryo.
NCGC Assay Protocol Summary:
The CellTiter-Glo luminescent cell viability assay (Promega) is a homogeneous method to measure the number of viable cells in culture. The end point readout of this assay is based on quantitation of intracellular ATP, an indicator of metabolic activity, using the luciferase reaction. Luciferase catalyzes the oxidation of beetle Luciferin to oxyluciferin and light in the presence of ATP. The luminescent signal is proportional to amount of ATP present.
Using the CellTiter-Glo luminescent cell viability assay, the amount of cellular ATP was measured in the NIH 3T3 cell line with complete culture medium following compound treatment for 40 hours. The assay was performed in opaque white Kalypsys 1536-well plates. In the screen, tamoxifen and doxorubicin were used as positive controls. Library compounds were measured for their ability to cause acute toxicity in the cell line, as reflected by a decrease in intracellular ATP levels, in a concentration-dependent manner. […] AC50 values were determined from concentration-response data modeled with the standard Hill equation.
qHTS protocol for CellTiter Glo NIH 3T3 cellular assay
[Step] [Parameter] [Value] [Description]
1. Reagent; 5 uL; 1000 NIH 3T3 cells/well
2. Time; 5 hr; 37 °C incubation
4. Controls; 23 nL; Tamoxifen 0.34 uM to 100 uM & Doxorubicin 0.02 nM to 100 uM
5. Time; 40 hr; 37 °C incubation
6. Reagent; 5 uL; CellTiter Glo reagent
7. Time; 20 min; Room Temperature
8. Detection; Luminescence; Viewlux plate reader
Keywords: cell viability, cytotoxicity, NIH 3T3 cell line, luminescence, NTPHTS, NTPHTS_NCGC, NIEHS, EPA, DSSTox, MLSMR, MLSCN, NIH Roadmap, qHTS, NCGC
Potency means the concentration at half of the fitted maximal effect.

SMILES | activity change, negative = cytotoxicity [%] | Potency
CCOCCOC(C)=O | -11.7 | 
C=CC(=O)NCNC(=O)C=C | -7.88 | 
O=[N+]([O-])c1c2ccccc2cc2ccccc12 | -21.3 | 
COc1ccc(C(c2ccc(OC)cc2)C(Cl)(Cl)Cl)cc1 | -26 | 
O=[N+]([O-])c1cc([N+](=O)[O-])c2ccccc2c1 | -28.9 | 
OCCCBr | 2.5 | 
O=C(O)C(Cl)Cl | -4.91 | 
Nc1ccc(Sc2ccc(N)cc2)cc1 | -10.2 | 
C1CCC(NC2CCCCC2)CC1 |  | inactive
CC(=O)[O][Hg][c]1ccccc1 |  | 63.1 nM (active)
CCCCCCCCc1ccc(O)cc1 | -17.5 | 
Nc1ccc(Cl)cc1 | -9.14 | 
O=C(O)COc1ccccc1 | -15.2 | 
CN(C)NC(=O)CCC(=O)O | -17.6 | 
c1cc2ccc3cccc4ccc(c1)c2c34 | -13.5 | 
Nc1ccc([N+](=O)[O-])cc1 | -6.71 | 
Nc1ccc(Cl)cc1N |  | 631 nM (active)
CCCCOC(=O)c1ccccc1C(=O)OCc1ccccc1 | -18.4 | 
COC(C)(C)CCCC(C)C/C=C/C(C)=C/C(=O)OC(C)C (stereo unspecified) | -16.9 | 
Cc1cc(O)ccc1Cl | -13.9 | 
CN(C)[C@@H]1C(=O)C(C(N)=O)=C(O)[C@@]2(O)C(=O)C3=C(O)c4c(O)cccc4[C@@](C)(O)[C@H]3[C@H](O)[C@@H]12 | -12.1 | 
